# Pf growth 48h: inhibits P. falciparum growth in the first generation, 48 h | actives 5.9% (n = 310,000) | P. falciparum luciferase growth in erythrocytes, 48 h | Potency, µM (top dose mostly 28.7 µM), for inactives: top-dose activity change, negative = inhibition, most hits filed as inhibitors; note: potency is the fitted concentration of half-maximal effect; % is set by controls: 0 for no effect and ±100 for the full control effect
#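 A one-generation exposure of luciferase-tagged malaria parasites in RPMI 1640/Albumax erythrocyte culture, 37 C and 5% CO2. Inhibition is inferred from decreased luminescence after adding detection reagent.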
# NS1 inh: inhibitors of influenza NS1 protein function | actives 0.4% (n = 270,000) | Potency, µM (doses to about 46.1 µM), inactives show at the highest dose activity, positive = more growth | AID 2326; calls by dose curve; note: potency is the fitted concentration of half-maximal effect; actives are rising curves; nearly all actives have a fitted effect of over 50% in size
#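 Recovery from NS1-induced slow growth read by OD600 in budding yeast switched to galactose assay medium (pH 6.0, -URA) at 1:100 dilution. Compound 23 nl per well; the matching strain lacking NS1 serves as control.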
# Shiga toxin inh: inhibitors of Shiga toxin in Vero cells; inhibition, % at 38.7 µM; actives 9.2% (n = 290,000); Vero cells, Shiga toxin protein synthesis inhibition reporter; in the data active = inhibition mostly above about 28%, no sharp cut-off; inactive = mostly below about 43%; note: 0% is about no effect
# Pf growth 96h: P. falciparum growth inhibition at 96 hour, primary screen for plastid delayed-death inhibitors; P. falciparum luciferase reporter growth, 96 h; Potency, µM (titrated, usually from 28.7 µM), inactives show at the highest dose activity change, negative = inhibition, usual class: inhibitors; actives 6.9% (n = 320,000); AID 504834; note: potency is the fitted concentration of half-maximal effect; % is set by controls: 0 for no effect and ±100 for the full control effect
#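 Parasite growth measured via integrated firefly luciferase reporter in P. falciparum. Infected erythrocytes at 2% hematocrit, 0.05% parasitemia final were treated 96 hours at 37 C under 5% CO2, and luminescence was read.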
# Cycloheximide cs: affects cycloheximide protein synthesis inhibition readout, counter-screen | max response, % | actives 12% (n = 300,000) | AID 2314 | cell reporter, cycloheximide protein synthesis inhibition counterscreen; in the data active = max response mostly above about 13%, no sharp cut-off; inactive = mostly below about 14%; note: read at 38.3 µM for the half of the compounds with a filed dose; 0% is about no effect
# * hit, by the source's call; i = inactive; ? = inconclusive; nt = not tested or not shown; + = active, no number; [ ] = dose if it differs, or a comment. The list is not random: actives were taken first. Their share in the collection is about 21%. Unless noted, calls come from the whole dose curve; as a rule, active = well fitted inhibition curve with a large enough effect; inconclusive = small, poorly fitted or top-dose-only effect, or another doubt; inactive = no such curve, though single readings can be large or run the other way.
SMILES,Pf growth 48h,NS1 inh,Shiga toxin inh,Pf growth 96h,Cycloheximide cs
CCCC(CCC)C(=O)Nc1c[nH]c(=O)[nH]c1=O,nt,5%,-8,-19%,2
CCOc1cc(CNCCc2ccc(S(N)(=O)=O)cc2)cc(Cl)c1OCc1ccccc1,13µM*,-5%,-10,13µM*,9
COc1ccc(OC)c(NC(=O)CCN2CCN(Cc3ccccc3)CC2)c1,13µM*,-7%,-10,-5%,1
O=C1C2C3C=CC(C4CC34)C2C(=O)N1/N=C/c1ccc([N+](=O)[O-])s1 (stereo unspecified),42%,9%,28,95%,16
CC(C)(C)c1cc(C(=O)NCc2cc(F)cc3c2OCOC3)n(Cc2ccccc2)n1,?,7%,83*,?,53*
OC(CN1CC=C(c2ccccc2)CC1)c1ccccc1 (stereo unspecified),?,21%,24,?,9
COc1ccc(CNC(=O)C(=O)NCC2OCCN2S(=O)(=O)c2cccs2)cc1 (stereo unspecified),-2%,24%,-14,-4%,-1
Cc1ccc(OCc2nc3ccccc3[nH]2)cc1,32%,-23%,57*,22%,61*
OCCC1CN(Cc2cc(F)ccc2F)CCN1CCCc1ccccc1 (stereo unspecified),?,-4%,9,13µM*,-1
O=C(Nc1ccccc1)c1cc2ccccc2c(=O)s1,32%,-16%,36*,72%,41*
O=S(=O)(O)n1ccnc1 (tested in a mixture with another compound),nt,-1%,nt,nt,nt
Cc1ccc(CNCc2cccnc2)cc1,11%,-1%,-23,nt,1
CC(C(=O)Nc1ccccc1)C(=O)Nc1ccccc1,-1%,2%,nt,50%,6
O=C(Nc1nnc(C2=COCCO2)o1)c1cccc(F)c1,?,-36%,28,15µM*,11*
CC(C)Sc1ccc(C(=O)Nc2ccc(F)cc2F)cn1,42%,-6%,50*,76%,48*
COc1ccccc1C1CCN(C(=O)c2ccc(C(C)(C)C)cc2)CC1,12µM*,-46%,-5,7.4µM*,6
O=C(O)c1ccc(N/N=C/C2=Cc3ccccc3OC2)cc1,218%,-51%,73*,111%,41*
CCCCOc1ccc(C(=O)N/C(=C/c2cccc([N+](=O)[O-])c2)C(=O)O)cc1,0%,-6%,-4,19%,4
Nc1ccc2c(c1)nc(Cc1ccccc1)n2CCO,16%,0%,3,-2%,-4
S=C(NCc1ccccc1)Nc1ccc2cn[nH]c2c1,10%,1%,26,-11%,2
O=C(c1ccco1)N1CCN(S(=O)(=O)c2ccccc2[N+](=O)[O-])CC1,?,-2%,-4,69%,-6
C/C(CC(=O)Nc1ccc2c(c1)OCCO2)=N\NC(=O)Cc1ccccc1,9%,1%,9,0%,2
CCN1C(=O)[C@H]2[C@@H](c3ccc(C)cc3)N3C(=O)N(c4cccc(Br)c4)C(=O)[C@@]3(CC(C)C)[C@H]2C1=O,?,nt,nt,15µM*,nt
NC(=O)[C@@H]1CCCN1Cc1ccc2c(c1)OCO2,nt,-7%,nt,nt,nt
O=C1C2C3C=CC(C4CC34)C2C(=O)N1/N=C/c1c[nH]c2ccccc12 (stereo unspecified),i,nt,115*,-41%,46*
SMILES,Pf growth 48h,NS1 inh,Shiga toxin inh,Pf growth 96h,Cycloheximide cs
Cc1ccc(/C=N\Nc2nc3ccc(Cl)cc3[nH]2)o1,2.6µM*,-41%,119*,2.3µM*,41*
CC(C)(C)c1ccc(-c2nnc(N)o2)cc1,13%,-1%,67*,99%,37*
CCOc1ccc(CCNC(=O)CN2C(=O)COc3ccc(S(=O)(=O)N4CCOCC4)cc32)cc1,9%,-15%,-4,?,2
CNC(=O)/C(C#N)=C/c1ccc(-c2nc3ccccc3s2)o1,92%,-1%,55*,110%,43*
N.N.O=C(O)C1(C(=O)O)CCC1.[Pt],nt,2%,nt,nt,nt
COc1ccc(-n2c(SCCNCCO)nc3sc4c(c3c2=O)CCCC4)cc1,13µM*,12%,-6,9.3µM*,-3
COc1cccc2cc(C(=O)NCc3ccco3)c(=O)oc12,11%,1%,74*,-15%,34*
Oc1ccccc1C1C=C(c2ccc3c(c2)OCO3)NC(c2cccc(F)c2)N1 (stereo unspecified),nt,nt,96*,nt,58*
Cc1nc(Nc2cccc(F)c2)c2oc3ccccc3c2n1,0%[0.00184 µM],-8%,97*,-5%,28*
COc1ccc(-c2nnc3ccc(SCC(=O)Nc4nc5ccccc5s4)nn23)cc1OC,8.3µM*,5%,-6,?,-1
Cn1cccc1/C=C1\Cc2ccccc2C1=O,475%,nt,+,-3%,42*
O=C(NC1CCCCC1)C12CC3CC(CC(Cl)(C3)C1)C2,-6%,2%,-11,?,-10
CCOC(=O)C1=C(C)NC(=O)NC1c1cc2c(cc1Br)OCO2 (stereo unspecified),9.3µM*,4%,-2,-4%,4
O=C(c1ccccc1)N1N=C(c2ccccc2)CC1c1ccc2nccnc2c1 (stereo unspecified),9.3µM*,12%,-9,?,-5
COC(=O)c1c[nH]c(=O)c2ccccc12,35%,4%,-16,?,-1
O=C(CN1CCN(c2ccc(C(F)(F)F)cn2)CC1)Nc1ccc2c(c1)OCO2,19%,-5%,6,1%,15
CCOC(=O)CSc1nc2c(c(=O)n(C)c(=O)n2C)n1CCCc1ccccc1,4%,-7%,-5,nt,-3
CC1CCCCN1Cc1ccc(N)cc1 (stereo unspecified),-7%,10%,10,0.1µM*,-4
CCc1ccccc1NC(=S)NC1CC2CCCC(C1)N2Cc1cccs1 (stereo unspecified),8.3µM*,-2%,2,1.5µM*,-3

# Bioassay records (PubChem BioAssay)
